Calls of active or inactive are those of the source. The calls were made as follows: active = hit-call score of the fitted dose curve at least 0.9, where 1 is the maximum; inactive = score below 0.9.

Read-out in this assay: Eotaxin 3, CCL26 (gene 10344)
In words: BSK_BF4T_Eotaxin3: BioMAP Diversity Plus: BF4T Assay for Eotaxin 3 Biomarker Activity (AID 2284258). Particulars: primary human bronchial epithelial cells with fibroblasts. The protocol:
BSK_BF4T is a cell-based, multiplexed-readout assay that uses bronchial epithelial cells and dermal fibroblasts, a human vascular primary cell, with measurements taken at 24 hours after chemical dosing in a microplate: 96-well plate.BSK_BF4T_Eotaxin3 is an assay component measured in the BSK_BF4T assay. It measures Eotaxin-3 antibody related to regulation of gene expression using ELISA technology.Data from the assay component BSK_BF4T_Eotaxin3 was analyzed at the endpoint, BSK_BF4T_Eotaxin3, in the positive analysis fitting direction relative to DMSO as the negative control and baseline of activity. Using a type of binding reporter, gain or loss-of-signal activity can be used to understand protein changes. To generalize the intended target to other relatable targets, this assay endpoint is annotated to the 'cytokine' intended target family, where the subfamily is 'chemotactic factor'.
The levels of cell surface (or secreted, indicated by the prefix "s") biomarker endpoints were measured by ELISA. Overt cytotoxicity to cells in confluent adherent cultures (all systems other than the BT system) was assessed by measuring total protein levels using sulforhodamine B (SRB) staining in parallel cultures at the time of biomarker measurements, indicated as SRB endpoints. For proliferation assays for adherent cell types, individual cell types are cultured at sub-confluence and relative cell numbers quantified by SRB staining at time points optimized for each system (48 h: 3C and CASM3C systems; 72 h: BT and HDF3CGF systems; 96 h: SAg system). SRB was performed by staining cells with 0.1% SRB after fixation with 10% TCA and reading wells at 560 nm.Viability and proliferation of PBMC (T cells) was quantified by Alamar Blue reduction for the SAg and BT systems. For PBMC viability (referred to as PBMC Cytotoxicity within the assay endpoint names), cells were plated (75,000/well in a 96-well plate) and then chemical samples added for 1 h before addition of activators, SEB and TSST-1 (20 ng/mL final concentration each). Cells were incubated for 90 h. Then, Alamar Blue (20 uL/well) (Invitrogen, Cat DAL1100) was added for 6 h, and the plates were read with a fluorescence microplate reader at 546/580 nm (excitation/emission). For PBMC proliferation, cells were plated and activated as above but incubated for only 16 h prior to addition of Alamar Blue. Plates were read after 6 h.
As to `OC(O)(C(F)C(O)(O)C(F)(F)F)C(F)(F)F`, the result was inactive. The same measure for `C[Si](C)(C)C(F)(F)C(F)(F)C(F)(F)F`: “inactive”. The same measure for `FC(F)(F)C(F)(F)C(F)(F)C(F)(F)C(F)(F)C(F)(F)I`: “inactive”. The same measure for `O=S(=O)(O)CCC(F)(F)C(F)(F)C(F)(F)C(F)(F)C(F)(F)C(F)(F)F`: “inactive”. As for `FC(F)(F)COC(OCC(F)(F)F)OCC(F)(F)F`, the outcome was inactive. The same measure for `OCCC(F)(F)C(F)(F)C(F)(F)C(F)(F)F`: “inactive”; for `O=C(Cl)C(F)(F)C(F)(F)C(F)(F)C(=O)Cl`: “inactive”. The same measure for `FC(F)=C(F)C(F)(F)C(F)(F)C(F)(F)C(F)(F)C(F)(F)C(F)(F)F`: “inactive”; for `NCC(F)(F)C(F)(F)C(F)(F)C(F)(F)F`: “inactive”. In the case of `FC(F)C(F)(F)COCC1CO1` (stereo not given) it was “inactive”.

The record behind these values is PubChem BioAssay (EPA / NIEHS).
